Reference: PubChem BioAssay (Tox21)
Results filed as inconclusive are left out. Active and inactive are the calls of the source. Unless noted, calls follow the shape of the dose curve; as a rule, active = well fitted curve in the direction sought with a large enough effect in the repeat runs; inconclusive = weak or mixed curves; inactive = no such curve, though single readings can be large; an effect the other way counts as inactive or inconclusive.

Experiments:
[1] = qHTS assay to identify small molecule agonists of the peroxisome proliferator-activated receptor delta (PPARd) signaling pathway - cell viability counter screen (AID 743211); also: nearly all actives have a fitted effect of over 55% in size; also: potency is read from the fitted curve at half-maximal effect
Method in brief: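 PPARd-bla HEK293H cells (UAS-beta-lactamase reporter) were treated with compounds for 17 h at 37 C. Viability was then read in the same wells by CellTiter-Glo luminescence after 30 min at room temperature.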

[2] = qHTS assay to identify small molecule antagonists of the peroxisome proliferator-activated receptor delta (PPARd) signaling pathway - cell viability counter screen (AID 743213); also: nearly all actives have a fitted effect of over 50% in size; also: potency is read from the fitted curve at half-maximal effect
Method in brief: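 Same-well viability: cells pre-incubated 5 h, dosed with compound plus 300 nM L165041, kept 17 h at 37 C, FRET substrate 2 h RT, then CellTiter-Glo 30 min RT and luminescence.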

[3] = qHTS assay to identify small molecule agonists of the farnesoid-X-receptor (FXR) signaling pathway - cell viability counter screen (AID 743218); also: nearly all actives have a fitted effect of over 45% in size; also: potency is read from the fitted curve at half-maximal effect
Method in brief: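 After 16 h at 37 C with test compounds, FXR-bla HEK 293T cells were given LiveBLAzer B/G substrate for 2 h at RT and then CellTiter-Glo; luminescence was taken after 30 min.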

[4] = qHTS assay to identify small molecule antagonists of the farnesoid-X-receptor (FXR) signaling pathway - cell viability counter screen (AID 743221; active = well fitted cell-killing curve with a large enough effect in the repeat runs, not every such curve was filed as active; also: nearly all actives have a fitted effect of over 50% in size)
Method in brief: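 FXR-UAS-bla HEK 293T cells were treated with test compounds plus chenodeoxycholic acid (50 uM final) for 16 h at 37 C. Cell viability in the same wells was then read as CellTiter-Glo luminescence after 30 min at room temperature.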

[5] = molecular target: Vitamin D3 receptor (Homo sapiens) (UniProt P11473); experiment: qHTS assay to identify small molecule agonists of the vitamin D receptor (VDR) signaling pathway (AID 743222; calls by dose curve; also: potency is read from the fitted curve at half-maximal effect)
Chain of Vitamin D3 receptor (Homo sapiens) (P11473 whole entry, looked up): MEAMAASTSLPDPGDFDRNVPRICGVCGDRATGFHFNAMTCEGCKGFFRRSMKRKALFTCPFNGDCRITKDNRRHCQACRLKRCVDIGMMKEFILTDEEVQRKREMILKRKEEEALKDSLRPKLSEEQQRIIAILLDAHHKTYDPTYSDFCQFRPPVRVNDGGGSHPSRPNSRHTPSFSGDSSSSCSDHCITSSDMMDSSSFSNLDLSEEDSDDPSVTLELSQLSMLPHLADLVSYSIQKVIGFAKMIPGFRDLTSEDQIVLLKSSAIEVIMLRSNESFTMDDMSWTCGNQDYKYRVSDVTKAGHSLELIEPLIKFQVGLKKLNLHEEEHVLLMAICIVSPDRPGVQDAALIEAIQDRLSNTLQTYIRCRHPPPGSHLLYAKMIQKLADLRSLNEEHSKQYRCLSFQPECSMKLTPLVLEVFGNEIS
Method in brief: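 VDR-bla cells were seeded, left 4 h, treated with compounds in DMSO for 16 h, incubated 2 h at RT with B/G FRET substrate, and read for fluorescence.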

[6] = molecular target: Vitamin D3 receptor (Homo sapiens) (UniProt P11473); experiment: qHTS assay to identify small molecule antagonists of the vitamin D receptor (VDR) signaling pathway (AID 743223; active = well fitted inhibition curve with a large enough effect in the signal ratio in the repeat runs, not every such curve was filed as active; the % refers to the signal ratio)
Method in brief: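 VDR-bla cells were plated, incubated 4 h at 37C, then given compound and 1alpha,25-dihydroxyvitamin D3 (3 nM final). After 16 h at 37C, LiveBLAzer B/G FRET substrate was added for 2 h at room temperature and fluorescence read.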

[7] = molecular target: Bile acid receptor (Homo sapiens) (UniProt Q96RI1); experiment: qHTS assay to identify small molecule agonists of the farnesoid-X-receptor (FXR) signaling pathway (AID 743220; active = well fitted activation curve with a large enough effect in the signal ratio in the repeat runs, not every such curve was filed as active; the % refers to the signal ratio)
Chain of Bile acid receptor (Homo sapiens) (Q96RI1 whole entry, looked up): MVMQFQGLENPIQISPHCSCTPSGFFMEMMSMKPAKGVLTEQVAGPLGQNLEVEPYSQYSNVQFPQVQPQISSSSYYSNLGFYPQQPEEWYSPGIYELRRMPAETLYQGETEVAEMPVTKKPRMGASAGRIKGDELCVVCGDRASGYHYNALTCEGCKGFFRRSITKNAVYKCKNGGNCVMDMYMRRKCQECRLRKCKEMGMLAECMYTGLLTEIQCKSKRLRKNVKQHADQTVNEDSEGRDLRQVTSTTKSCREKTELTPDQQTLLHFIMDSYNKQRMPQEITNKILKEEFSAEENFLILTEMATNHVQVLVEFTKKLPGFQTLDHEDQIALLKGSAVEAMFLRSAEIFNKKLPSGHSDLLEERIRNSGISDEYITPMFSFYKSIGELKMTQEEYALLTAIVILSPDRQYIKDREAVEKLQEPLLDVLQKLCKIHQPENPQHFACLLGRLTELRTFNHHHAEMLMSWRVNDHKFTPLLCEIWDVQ
Method in brief: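 Beta-lactamase reporter under UAS control in GeneBLAzer FXR HEK 293T cells (5000/well) measured with LiveBLAzer FRET substrate after 2 h at room temperature. Compound exposure lasted 16 h at 37C.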

[8] = molecular target: Bile acid receptor (Homo sapiens) (UniProt Q96RI1); experiment: qHTS assay to identify small molecule antagonists of the farnesoid-X-receptor (FXR) signaling pathway (AID 743217; active = well fitted inhibition curve with a large enough effect in the signal ratio in the repeat runs, not every such curve was filed as active; the % refers to the signal ratio; also: potency is read from the fitted curve at half-maximal effect)
Method in brief: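 In this cell-based antagonist screen, inhibition of CDCA-driven (50 uM final) UAS-beta-lactamase expression in HEK 293T cells was measured by FRET fluorescence following 16 h compound exposure at 37 °C.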

[9] = molecular target: Peroxisome proliferator-activated receptor delta (Homo sapiens) (UniProt Q03181); experiment: qHTS assay to identify small molecule agonists of the peroxisome proliferator-activated receptor delta (PPARd) signaling pathway (AID 743212; calls by dose curve)
Chain of Peroxisome proliferator-activated receptor delta (Homo sapiens) (Q03181 whole entry, looked up): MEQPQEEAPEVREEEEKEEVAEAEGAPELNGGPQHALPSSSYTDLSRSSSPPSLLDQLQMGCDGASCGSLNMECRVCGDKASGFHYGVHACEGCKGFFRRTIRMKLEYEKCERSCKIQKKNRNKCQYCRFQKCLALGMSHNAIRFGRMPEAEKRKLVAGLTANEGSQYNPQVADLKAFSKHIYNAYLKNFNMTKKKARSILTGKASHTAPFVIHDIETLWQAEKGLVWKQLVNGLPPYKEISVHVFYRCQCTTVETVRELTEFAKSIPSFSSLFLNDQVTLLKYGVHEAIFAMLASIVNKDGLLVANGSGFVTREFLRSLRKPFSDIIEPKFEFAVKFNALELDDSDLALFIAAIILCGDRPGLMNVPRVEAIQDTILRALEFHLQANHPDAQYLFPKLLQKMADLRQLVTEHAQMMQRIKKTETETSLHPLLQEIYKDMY
Method in brief: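 GeneBLAzer PPARd UAS-bla HEK293H cells (beta-lactamase reporter under UAS control), plated and rested 5 h at 37 C, then exposed to compounds in DMSO at 37 C; LiveBLAzer B/G FRET substrate added, 2 h room temperature, fluorescence read.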

[10] = molecular target: Peroxisome proliferator-activated receptor delta (Homo sapiens) (UniProt Q03181); experiment: qHTS assay to identify small molecule antagonists of the peroxisome proliferator-activated receptor delta (PPARd) signaling pathway (AID 743215; active = well fitted inhibition curve with a large enough effect in the signal ratio in the repeat runs, not every such curve was filed as active; the % refers to the signal ratio;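 also: cells stimulated with agonist L165041 at 300 nM final during compound exposure; series mostly up to about 62 µM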)
Method in brief: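 With L165041 present at 300 nM final, compounds were incubated 17 h at 37 C on PPARd UAS-bla HEK293H cells. A FRET-based beta-lactamase substrate was then applied for 2 h at room temperature and fluorescence intensity recorded.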
% is scaled to controls: 0 for no effect and ±100 for the full control effect.

N=c1ccn2c(n1)O[C@H]1[C@H](O)[C@@H](CO)O[C@H]12
inactive: Potency [1] | Potency [2] | Potency [3] | Potency [4] | Potency [5] | outcome [6]

C[N+]1(CC2COC(c3ccccc3)(C3CCCCC3)O2)CCCCC1 (stereo not given)
inactive: Potency [1] | Potency [2] | Potency [3] | Potency [4]

CCC(=O)O[C@]1(C(=O)CCl)[C@@H](C)C[C@H]2[C@@H]3CCC4=CC(=O)C=C[C@]4(C)[C@@]3(F)[C@@H](O)C[C@@]21C
inactive: Potency [1] | Potency [2] | Potency [3] | Potency [4] | Potency [5]

COc1ccc(C(=O)Nc2nc3ccccc3c(NCc3ccccc3)c2C#N)cc1
inactive: Potency [1] | Potency [2] | Potency [3] | Potency [7] | Potency [4]

C[C@@H]1C[C@H]2O[C@@]3(O[C@@H]2C(C)(C)O)[C@H](O)[C@@]2(C)[C@@H]4CC[C@H]5C(C)(C)[C@@H](O[C@@H]6OC[C@@H](O)[C@H](O)[C@H]6O)CC[C@@]56C[C@@]46CC[C@]2(C)[C@@H]13
inactive: Potency [1] | Potency [2] | Potency [3] | Potency [4] | Potency [5] | outcome [6]

CC(COCCO)OCCO (stereo not given)
inactive: Potency [1] | Potency [2] | Potency [3] | Potency [7] | Potency [4] | Potency [5] | outcome [6]

Nc1ncn([C@H]2C[C@H](O)[C@@H](CO)O2)c(=O)n1
inactive: Potency [1] | Potency [2] | Potency [3] | Potency [7] | Potency [4] | Potency [5] | outcome [6]
active: Potency [8] 10.6 µM

CC1=CCCC(C)(C)C12CCC(C)O2 (stereo not given)
inactive: Potency [1] | Potency [2] | Potency [8] | Potency [7]

CCn1cc(C(=O)O)c(=O)c2cnc(N3CCNCC3)nc21
inactive: Potency [1] | Potency [2] | Potency [3] | Potency [7] | Potency [4]

CC(C)(C)Cl
inactive: Potency [1] | Potency [2] | Potency [8] | Potency [3] | Potency [7] | Potency [4] | Potency [5] | outcome [6]

Cc1ccccc1S(=O)(=O)O
inactive: Potency [1] | Potency [2] | Potency [3] | Potency [4]

CC(=O)NO
inactive: Potency [1] | Potency [2] | Potency [3] | Potency [4] | Potency [5] | outcome [6]

CCCCCC[C@@H](O)C/C=C\CCCCCCCC(=O)OC
inactive: Potency [1] | Potency [2] | Potency [3] | Potency [4] | Potency [5]

O=P(O)(OCc1ccccc1)OCc1ccccc1
inactive: Potency [1] | Potency [2] | Potency [3] | Potency [7] | Potency [4] | Potency [5] | outcome [6]

CCOC(=O)COC(=O)c1cc(Oc2ccc(C(F)(F)F)cc2Cl)ccc1[N+](=O)[O-]
inactive: Potency [1] | Potency [2] | Potency [3] | Potency [4] | Potency [5]

CN(C)c1ccc(/C=C/c2ccc([N+](=O)[O-])cc2)cc1
inactive: activity change, negative = cytotoxicity [1] -8.61% [at 5.95 µM] | viability change, negative = cytotoxic [2] 1.68% [at 6.26 µM] | viability change, negative = cytotoxic [3] -8.77% [at 5.95 µM] | activation [7] -3.79% [at 5.95 µM] | activity change, negative = cytotoxicity [4] -0.888% [at 5.95 µM] | activity change, negative = inhibition [6] -22.2% [at 6.95 µM]

CNCCCN1c2ccccc2CCc2ccccc21
active: Potency [1] 26.6 µM | Potency [2] 9.44 µM | Potency [3] 18.8 µM
inactive: Potency [7]

NCC(=O)CCC(=O)O
inactive: Potency [1] | Potency [2] | Potency [8] | Potency [3] | Potency [7] | Potency [4] | Potency [5]

COC(=O)C1=C(C)NC(COC(N)=O)=C(C(=O)OC(C)C)C1c1cccc(Cl)c1Cl (stereo not given)
active: Potency [5] 29.8 µM
inactive: Potency [1] | Potency [2] | Potency [3] | Potency [4]

CCCCC(=O)OCC(=O)[C@H]1[C@H](C)C[C@H]2[C@@H]3C[C@H](F)C4=CC(=O)C=C[C@]4(C)[C@@]3(F)[C@@H](O)C[C@@]21C
inactive: Potency [1] | Potency [2] | Potency [3] | Potency [4] | Potency [5]

CO[C@@H]1[C@H](OC(=O)/C=C/C=C/C=C/C=C/C(=O)O)CC[C@]2(CO2)[C@H]1[C@@]1(C)O[C@@H]1CC=C(C)C
inactive: Potency [9] | Potency [2] | Potency [10] | Potency [5] | outcome [6]
active: Potency [3] 1.95 µM

O=C(OCCc1ccccc1)c1ccccc1
inactive: Potency [9] | Potency [2] | Potency [10] | Potency [3] | Potency [4] | Potency [5] | outcome [6]

NC(=O)C(c1ccccc1)(c1ccccc1)[C@@H]1CCN(CCc2ccc3c(c2)CCO3)C1
inactive: Potency [1] | Potency [4] | Potency [5] | outcome [6]

OCc1cc(C(O)CNCCCCCCOCCCCc2ccccc2)ccc1O (stereo not given)
inactive: Potency [10] | Potency [7] | Potency [4]
active: Potency [1] 26.6 µM

CN(C)c1ccc(CCO)cc1
inactive: Potency [9] | Potency [2] | Potency [10] | Potency [3] | Potency [4] | Potency [5] | outcome [6]
